Four molecules from PubChem BioAssay (EPA / NIEHS) can be followed below.

Structures are written as SMILES. Records with an inconclusive call do not appear. The source made the active and inactive calls. The calls were made as follows, unless noted: active = hit-call score of the fitted dose curve at least 0.9, where 1 is the maximum; inactive = score below 0.9.

The nature of test [1]: ATG_CRE_CIS: Attagene CIS-FACTORIAL HepG2 Assay for human cAMP Responsive Element (CRE) binding protein 3 (AID 2282926). The conditions noted are these: HepG2 CRE cis-reporter, Attagene multiplexed mRNA; actives raise or lower the signal. Summed up:
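HepG2 cells transiently transfected with a multiplexed reporter library (CRE-driven unit among them) were dosed for 24 h. Reporter mRNA was quantified by RT-PCR, fluorescent labelling, HpaI digestion and capillary electrophoresis, with bidirectional fitting against DMSO baseline.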

Test [2] can be described thus: ATG_CMV_CIS: Attagene CIS-FACTORIAL HepG2 Assay for human CMV (Internal Marker) (AID 2282928).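 Also: endpoint acts as a background internal control marker rather than a target.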 The conditions noted are these: HepG2 CMV promoter reporter, transcription factor profiling; actives raise or lower the signal. The gist of the method:
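HepG2 cells transiently transfected with multiple cis-regulated reporter units; 24 h compound exposure. Reporter mRNA quantified by RT-PCR, 6-FAM primer-extension labeling, HpaI digestion and capillary electrophoresis; bidirectional fitting against DMSO baseline.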

In test [3] the target is Aryl hydrocarbon receptor (Homo sapiens) (UniProt P35869). The test can be described thus: ATG_Ahr_CIS: Attagene CIS-FACTORIAL HepG2 Assay for human Aryl Hydrocarbon Receptor (Ahr) (AID 2282930). The conditions noted are these: HepG2 AhR cis-factorial reporter transcription; actives raise or lower the signal. Summed up: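 HepG2 cells transiently transfected with cis-element-driven multiplexed reporter transcription units; endogenous transcription factor activity measured as reporter mRNA 24 h after dosing. RT-PCR, 6-FAM labelling, HpaI digestion, capillary electrophoresis; bidirectional fitting versus DMSO baseline.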

Test [4] can be described thus: ATG_AP_1_CIS: Attagene CIS-FACTORIAL HepG2 Assay for human Activator Protein 1 (AP-1) (AID 2282931). The following applies: HepG2 Attagene cis-factorial AP-1 reporter mRNA; actives raise or lower the signal. The gist of the method: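 HepG2, transient cis-reporter transfection; 24 h; readout RT-PCR/CE fluorescence; DMSO baseline, gain and loss fitted.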
Test [5] in a line: ATG_BRE_CIS: Attagene CIS-FACTORIAL HepG2 Assay for human Bone Morphogenetic Protein (BMP) Response Element (BRE) (AID 2282933). The conditions noted are these: HepG2 BMP response element reporter, Attagene transcription factor profiling; actives raise or lower the signal. The gist of the method:
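Multiplexed cis-reporter assay, HepG2, 24 h exposure. mRNA from reporter units quantified via RT-PCR/CE; DMSO baseline; bidirectional curve fit.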

The nature of test [6]: ATG_Ets_CIS: Attagene CIS-FACTORIAL HepG2 Assay for human Erythroblast Transformation Specific (ETS) (AID 2282941). The following applies: HepG2 ETS cis-reporter transcription, actives raise or lower the signal. The gist of the method: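 HepG2 cells transiently transfected with cis-promoter reporter transcription units were dosed for 24 h; reporter mRNA was measured by RT-PCR, 6-FAM primer extension, HpaI digestion and capillary electrophoresis, with bidirectional fitting against DMSO baseline.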

Test [7] concerns the target Hepatocyte nuclear factor 3-beta (Homo sapiens) (UniProt Q9Y261). The test can be described thus: ATG_FoxA2_CIS: Attagene CIS-FACTORIAL HepG2 Assay for human Forkhead box A2 (FOXA2) (AID 2282942). The following applies: HepG2 cis-reporter transcription factor activity, 24 h; actives raise or lower the signal. The gist of the method:
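24 h dosing of HepG2 bearing cis-reporter constructs; mRNA readout by RT-PCR/CE fluorescence; bidirectional fit, DMSO baseline.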

The nature of test [8]: ATG_FoxO_CIS: Attagene CIS-FACTORIAL HepG2 Assay for human Forkhead box O (FoxO) (AID 2282943). The conditions noted are these: HepG2 Attagene cis-reporter, FoxO element, mRNA; actives raise or lower the signal. The gist of the method: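 HepG2 cells transiently transfected with cis-promoter-driven multiple reporter transcription units; 24 h after chemical dosing, reporter mRNA quantified by RT-PCR, fluorescent primer extension, HpaI digestion and capillary electrophoresis. Bidirectional fitting versus DMSO baseline.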

The nature of test [9]: ATG_GATA_CIS: Attagene CIS-FACTORIAL HepG2 Assay for human GATA Binding Protein (AID 2282944). The conditions noted are these: HepG2 GATA cis-element reporter, Attagene multiplex mRNA; actives raise or lower the signal. Summed up:
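After transfecting HepG2 cells with multiple cis-regulated reporter units, chemicals are dosed for 24 h; isolated RNA undergoes RT-PCR and fluorescent labeling before capillary electrophoresis, with activity expressed against DMSO.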

Test [10] concerns the target Hypoxia-inducible factor 1-alpha (Homo sapiens) (UniProt Q16665). Kind of test: ATG_HIF1a_CIS: Attagene CIS-FACTORIAL HepG2 Assay for human Hypoxia Inducible Factor 1 (HIF1A) (AID 2282951). The following applies: HepG2 Attagene cis-factorial HIF1a reporter transcription; actives raise or lower the signal. The gist of the method: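 After 24 h chemical exposure of reporter-transfected HepG2 cells, reporter cDNA was PCR-amplified, labelled by 6-FAM primer extension (2 min 95 C, 20 s 68 C, 10 min 72 C), HpaI-cut (2 h, 37 C) and analysed by CE.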

Test [11] concerns the target Hepatocyte nuclear factor 6 (Homo sapiens) (UniProt Q9UBC0). Kind of test: ATG_HNF6_CIS: Attagene CIS-FACTORIAL HepG2 Assay for human Hepatocyte Nuclear Factor 6 (HNF6) (AID 2282952). The following applies: HepG2 Attagene cis-factorial HNF6 reporter transcription; actives raise or lower the signal. Summed up:
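HepG2 cells transiently transfected with cis-element-driven multiple reporter transcription units, dosed 24 h; reporter mRNA quantified by RT-PCR, FAM primer extension, HpaI digestion and capillary electrophoresis; bidirectional fit versus DMSO baseline.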

For test [12], the target named is Heat shock factor protein 1 (Homo sapiens) (UniProt Q00613). Kind of test: ATG_HSE_CIS: Attagene CIS-FACTORIAL HepG2 Assay for human Heat Shock Transcription Factor 1 (HSE) (AID 2282953). The following applies: HepG2 HSE cis-reporter, Attagene RNA transcription; actives raise or lower the signal. Summed up: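 Endogenous transcription factor activity captured via cis-promoter reporter units transfected into HepG2; treatment lasted 24 h. Fluorescence intensity of reporter fragments analysed with bidirectional curve fitting, DMSO baseline.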

The nature of test [13]: ATG_MRE_CIS: Attagene CIS-FACTORIAL HepG2 Assay for human Metal Responsive Element (MRE) (AID 2282954). The following applies: HepG2 MRE cis-reporter transcription, Attagene multiplex; actives raise or lower the signal. Summed up:
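HepG2 cells transiently transfected with multiple cis-element reporter units measure endogenous MTF1-driven transcription. After 24 h compound exposure, reporter mRNA is quantified by RT-PCR with 6-FAM labelling, HpaI digestion and capillary electrophoresis; bidirectional fits versus DMSO.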

In test [14] the target is Paired box protein Pax-6 (Homo sapiens) (UniProt P26367). The test can be described thus: ATG_Pax6_CIS: Attagene CIS-FACTORIAL HepG2 Assay for human Paired Box 6 (PAX6) (AID 2282956). The following applies: HepG2 CIS-FACTORIAL PAX6 reporter transcription, RNA readout; actives raise or lower the signal. Summed up: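 HepG2 cells transiently transfected with multiplexed cis-promoter reporter units (endogenous TF activity) were dosed for 24 h. Reporter mRNA was quantified by RT-PCR, 6-FAM labeling, HpaI digestion and capillary electrophoresis; bidirectional fitting versus DMSO baseline.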

Test [15] in a line: ATG_SREBP_CIS: Attagene CIS-FACTORIAL HepG2 Assay for human Sterol Regulatory Element Binding (SREBP) (AID 2282962). The conditions noted are these: HepG2 Attagene cis-factorial SREBP reporter, mRNA; actives raise or lower the signal. The gist of the method:
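HepG2 cells transiently transfected with multiplexed cis-element reporter units report endogenous transcription factor activity. After 24 h of chemical exposure, reporter mRNA was quantified by RT-PCR, 6-FAM labelling, HpaI digestion and capillary electrophoresis; bidirectional fits used DMSO as baseline.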

A short description of test [16]: ATG_NRF2_ARE_CIS: Attagene CIS-FACTORIAL HepG2 Assay for human Nuclear Factor Erythroid 2 Related Factor 2 (NFR2) response to Antioxidant Response Elements (ARE) (AID 2282992). The conditions noted are these: HepG2 Attagene ARE/NRF2 reporter, transcription factor activity; actives raise or lower the signal. The gist of the method: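 HepG2 cells transiently transfected with multiplexed cis-regulated reporter transcription units measure endogenous transcription factor activity. Reporter mRNA at 24 h is quantified by RT-PCR, fluorescent labelling and capillary electrophoresis, with bidirectional fitting relative to DMSO.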

The target in test [17] is Cellular tumor antigen p53 (Homo sapiens) (UniProt P04637). Kind of test: ATG_p53_CIS: Attagene CIS-FACTORIAL HepG2 Assay for human p53 Transcription Factor (AID 2282994). The conditions noted are these: HepG2 p53 cis-element reporter, Attagene mRNA; actives raise or lower the signal. Summed up: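 HepG2 cells transiently transfected with multiplexed cis-regulated reporter transcription units read endogenous TF activity. After 24 h compound exposure, reporter mRNA was quantified by RT-PCR, fluorescent labelling, HpaI digestion and capillary electrophoresis; bidirectional fits versus DMSO baseline.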

The nature of test [18]: ATG_XTT_Cytotoxicity: Cytotoxicity Assessment in the Attagene TRANS-FACTORIAL HepG2 Assay (AID 2283584; active = hit-call score of the fitted dose curve at least 0.9, where 1 is the maximum). The gist of the method:
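HepG2 human liver cells, transiently transfected with multiple GAL4-UAS reporter units, were dosed and read at 24 h by XTT as cell number. Loss of signal was fitted relative to DMSO negative control baseline.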

A short description of test [19]: ATG_VDRE_CIS: Attagene CIS-FACTORIAL HepG2 Assay for human Vitamin D Receptor Element (VDRE) (AID 2282968). The following applies: HepG2 VDRE cis-reporter transcription, actives raise or lower the signal. Summed up: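 HepG2 cells transiently transfected with cis-element reporter units, dosed 24 h; reporter mRNA measured by RT-PCR, 6-FAM labeling, HpaI digestion and capillary electrophoresis. Activity fitted bidirectionally against DMSO baseline.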

Test [20] can be described thus: ATG_NF_kB_CIS: Attagene CIS-FACTORIAL HepG2 Assay for human Nuclear Factor Kappa B (NF-kB) (AID 2282991). The following applies: HepG2 Attagene cis-factorial NF-kB reporter mRNA; actives raise or lower the signal. Summed up: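 Fluorescence of labelled RT-PCR products separated by capillary electrophoresis gives reporter mRNA levels from transfected HepG2 cells exposed 24 h; values are fitted in both directions relative to DMSO.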

Chain of Paired box protein Pax-6 (Homo sapiens) (P26367 whole entry, looked up): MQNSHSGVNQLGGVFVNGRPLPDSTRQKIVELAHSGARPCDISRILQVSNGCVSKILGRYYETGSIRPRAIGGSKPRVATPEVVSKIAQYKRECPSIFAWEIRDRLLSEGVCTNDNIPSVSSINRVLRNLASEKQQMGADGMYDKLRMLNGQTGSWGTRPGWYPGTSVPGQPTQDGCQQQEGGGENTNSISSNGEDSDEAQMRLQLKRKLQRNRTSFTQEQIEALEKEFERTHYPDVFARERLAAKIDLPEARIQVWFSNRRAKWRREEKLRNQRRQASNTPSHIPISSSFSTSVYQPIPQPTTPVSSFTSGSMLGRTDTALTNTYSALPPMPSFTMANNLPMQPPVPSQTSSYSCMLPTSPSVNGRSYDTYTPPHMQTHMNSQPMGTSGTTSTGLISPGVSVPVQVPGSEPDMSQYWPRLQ
Chain of Aryl hydrocarbon receptor (Homo sapiens) (P35869 whole entry, looked up): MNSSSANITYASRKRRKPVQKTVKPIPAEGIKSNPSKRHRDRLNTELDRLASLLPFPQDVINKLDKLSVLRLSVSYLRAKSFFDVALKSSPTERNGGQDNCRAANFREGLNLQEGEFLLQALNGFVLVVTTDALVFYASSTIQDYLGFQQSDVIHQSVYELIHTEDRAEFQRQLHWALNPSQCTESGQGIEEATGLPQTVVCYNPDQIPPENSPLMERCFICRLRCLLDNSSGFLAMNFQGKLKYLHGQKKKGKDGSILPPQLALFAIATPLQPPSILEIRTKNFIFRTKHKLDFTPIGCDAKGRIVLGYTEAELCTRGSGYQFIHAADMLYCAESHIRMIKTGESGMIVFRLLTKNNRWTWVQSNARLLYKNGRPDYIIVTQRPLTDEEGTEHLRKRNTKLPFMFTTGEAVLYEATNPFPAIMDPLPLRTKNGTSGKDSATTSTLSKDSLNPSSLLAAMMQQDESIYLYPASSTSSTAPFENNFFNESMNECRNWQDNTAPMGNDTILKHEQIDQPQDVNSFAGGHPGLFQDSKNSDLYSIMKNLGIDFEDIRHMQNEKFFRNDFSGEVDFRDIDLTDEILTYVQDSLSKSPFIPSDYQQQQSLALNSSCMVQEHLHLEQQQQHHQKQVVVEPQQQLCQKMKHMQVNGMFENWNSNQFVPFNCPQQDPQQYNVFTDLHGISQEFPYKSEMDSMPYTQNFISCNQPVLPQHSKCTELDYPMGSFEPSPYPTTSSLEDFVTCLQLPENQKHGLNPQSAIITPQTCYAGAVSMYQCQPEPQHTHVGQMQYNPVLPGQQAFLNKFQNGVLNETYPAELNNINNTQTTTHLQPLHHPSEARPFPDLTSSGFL
Chain of Cellular tumor antigen p53 (Homo sapiens) (P04637 whole entry, looked up): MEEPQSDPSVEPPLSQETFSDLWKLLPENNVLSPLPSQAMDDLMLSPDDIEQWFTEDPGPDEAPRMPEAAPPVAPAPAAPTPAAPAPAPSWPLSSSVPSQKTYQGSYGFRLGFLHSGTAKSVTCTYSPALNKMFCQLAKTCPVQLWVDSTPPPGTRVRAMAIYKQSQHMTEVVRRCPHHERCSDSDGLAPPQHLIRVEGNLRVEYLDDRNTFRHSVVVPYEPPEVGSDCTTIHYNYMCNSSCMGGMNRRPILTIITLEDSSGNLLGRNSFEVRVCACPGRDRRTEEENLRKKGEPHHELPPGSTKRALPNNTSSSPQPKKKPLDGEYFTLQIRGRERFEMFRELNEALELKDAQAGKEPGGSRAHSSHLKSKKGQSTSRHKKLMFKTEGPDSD
Chain of Heat shock factor protein 1 (Homo sapiens) (Q00613 whole entry, looked up, the tested form may be a part): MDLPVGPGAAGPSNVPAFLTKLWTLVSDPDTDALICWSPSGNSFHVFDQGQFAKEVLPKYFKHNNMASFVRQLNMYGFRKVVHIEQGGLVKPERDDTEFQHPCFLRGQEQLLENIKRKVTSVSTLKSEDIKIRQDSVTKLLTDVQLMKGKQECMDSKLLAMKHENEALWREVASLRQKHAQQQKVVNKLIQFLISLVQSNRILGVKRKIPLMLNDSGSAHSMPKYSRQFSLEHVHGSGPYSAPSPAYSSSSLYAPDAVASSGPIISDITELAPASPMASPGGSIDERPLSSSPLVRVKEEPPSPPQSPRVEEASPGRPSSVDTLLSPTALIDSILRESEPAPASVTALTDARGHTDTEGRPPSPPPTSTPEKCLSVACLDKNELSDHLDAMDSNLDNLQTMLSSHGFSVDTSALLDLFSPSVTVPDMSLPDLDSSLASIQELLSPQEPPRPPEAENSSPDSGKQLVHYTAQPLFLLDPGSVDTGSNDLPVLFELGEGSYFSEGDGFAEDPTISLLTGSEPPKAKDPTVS
Chain of Hypoxia-inducible factor 1-alpha (Homo sapiens) (Q16665 whole entry, looked up): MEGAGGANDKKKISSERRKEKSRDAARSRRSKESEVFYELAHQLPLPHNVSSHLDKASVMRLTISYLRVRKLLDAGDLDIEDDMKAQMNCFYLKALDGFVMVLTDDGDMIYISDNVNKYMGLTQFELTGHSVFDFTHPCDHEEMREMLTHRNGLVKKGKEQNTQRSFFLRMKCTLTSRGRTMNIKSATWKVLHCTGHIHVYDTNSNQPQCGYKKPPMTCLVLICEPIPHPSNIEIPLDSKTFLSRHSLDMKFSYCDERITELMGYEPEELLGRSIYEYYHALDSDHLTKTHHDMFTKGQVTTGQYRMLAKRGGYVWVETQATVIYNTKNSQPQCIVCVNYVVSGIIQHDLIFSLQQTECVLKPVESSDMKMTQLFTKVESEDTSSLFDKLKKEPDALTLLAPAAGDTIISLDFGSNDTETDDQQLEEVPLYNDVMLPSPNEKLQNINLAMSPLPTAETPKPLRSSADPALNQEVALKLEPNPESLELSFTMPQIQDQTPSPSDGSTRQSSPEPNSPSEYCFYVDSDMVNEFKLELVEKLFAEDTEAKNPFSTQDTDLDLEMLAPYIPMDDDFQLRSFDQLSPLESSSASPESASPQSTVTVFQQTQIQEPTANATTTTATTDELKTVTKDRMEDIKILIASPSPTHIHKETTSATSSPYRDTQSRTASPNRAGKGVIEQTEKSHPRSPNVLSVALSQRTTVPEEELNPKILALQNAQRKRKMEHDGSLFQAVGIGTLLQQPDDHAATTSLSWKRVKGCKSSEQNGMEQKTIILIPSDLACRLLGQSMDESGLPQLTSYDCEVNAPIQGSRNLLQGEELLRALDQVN
Chain of Hepatocyte nuclear factor 6 (Homo sapiens) (Q9UBC0 whole entry, looked up): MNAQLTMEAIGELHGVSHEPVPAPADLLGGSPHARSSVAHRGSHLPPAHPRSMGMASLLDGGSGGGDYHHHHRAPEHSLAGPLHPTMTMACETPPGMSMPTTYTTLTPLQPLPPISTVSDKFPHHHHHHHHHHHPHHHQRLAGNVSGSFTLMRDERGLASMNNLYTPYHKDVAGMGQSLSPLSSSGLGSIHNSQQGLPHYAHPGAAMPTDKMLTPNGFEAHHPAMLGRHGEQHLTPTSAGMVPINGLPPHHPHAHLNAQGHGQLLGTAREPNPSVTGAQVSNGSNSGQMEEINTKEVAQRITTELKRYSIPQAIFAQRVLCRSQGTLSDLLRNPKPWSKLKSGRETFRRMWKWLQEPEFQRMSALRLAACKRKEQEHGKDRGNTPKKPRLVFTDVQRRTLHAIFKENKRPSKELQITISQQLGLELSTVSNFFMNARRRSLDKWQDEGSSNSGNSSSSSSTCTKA
Chain of Hepatocyte nuclear factor 3-beta (Homo sapiens) (Q9Y261 whole entry, looked up): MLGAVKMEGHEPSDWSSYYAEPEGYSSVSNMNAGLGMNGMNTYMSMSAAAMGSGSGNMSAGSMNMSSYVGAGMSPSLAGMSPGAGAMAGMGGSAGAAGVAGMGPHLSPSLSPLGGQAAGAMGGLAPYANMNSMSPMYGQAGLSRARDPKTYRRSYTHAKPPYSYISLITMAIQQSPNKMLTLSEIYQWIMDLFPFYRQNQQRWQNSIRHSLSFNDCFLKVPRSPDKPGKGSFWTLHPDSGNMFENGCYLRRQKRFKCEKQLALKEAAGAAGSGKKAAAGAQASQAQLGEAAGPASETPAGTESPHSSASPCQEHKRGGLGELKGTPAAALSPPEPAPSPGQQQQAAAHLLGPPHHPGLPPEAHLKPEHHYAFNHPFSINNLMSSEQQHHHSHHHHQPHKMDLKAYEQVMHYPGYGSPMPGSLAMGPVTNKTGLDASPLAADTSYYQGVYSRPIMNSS

On to `CCCCOC(=O)CCC(=O)OCCCC`, for which the molecule was classed as inactive in [1], in [2], in [3], in test [4], in test [5] and in test [6]. In addition, the molecule was called inactive in test [7], in [8], in [9], in [10], in [11] and in test [12]. The molecule was called inactive in test [13], in test [14], in test [15], in test [16], in test [17] and in test [18].
The AC50 is the midpoint of the concentration-response curve, whichever way the signal moves. Take `C[C@]12CCC(=O)C(O)=C1CC[C@@H]1[C@@H]2CC[C@]2(C)C(=O)CC[C@@H]12`: the molecule was called inactive in test [1], in [2], in [4], in [5], in [6] and in test [7]. In addition, the molecule was classed as inactive in test [8], in test [9], in [10], in test [11], in test [12] and in [13]. The outcome in [14], in [19], in test [20], in [17] and in [18] was inactive. The values for the AC50 in [3], in test [15] and in test [16] were 31.2 µM (active), 27.6 µM (active) and 13.8 µM (active), respectively.
On to `CN(C)CCC#N`, for which the call in test [1], in test [2], in test [4], in test [5], in test [6] and in [7] was inactive. Also, the call in [8], in [9], in test [10], in [11], in test [12] and in test [14] was inactive. Moreover, the call in test [19], in test [20], in test [16], in test [17] and in test [18] was inactive.
Consider `ClCCCCCCCl`, for which the outcome in [1], in [2], in [3], in test [5], in test [6] and in test [7] was inactive. Besides, the call in test [8], in test [9], in test [10], in test [11], in test [12] and in test [14] was inactive. Besides, the outcome in test [19], in test [20], in [16] and in test [18] was inactive.
